PubChem BioAssay AID624417 (National Center for Advancing Translational Sciences (NCATS), 2012)
About 6,400 (1.6%) of roughly 410,000 compounds were called active. About 20% were inconclusive and are not listed. Calls follow the shape of the dose curve; as a rule, active = well fitted inhibition curve with a large enough effect; inconclusive = small, poorly fitted or top-dose-only effect; inactive = no such curve, though single readings can be large or run the other way. The full list was thinned out, with actives kept by preference.

What follows are compounds tested against Glucagon-like peptide 1 receptor (Homo sapiens) (UniProt P43220) (assay: qHTS of GLP-1 Receptor Inverse Agonists (Inhibition Mode)). Details: HEK293 GLP-1R CRE-luciferase, luminescence, 24 h, GLP-1R form is constitutively active; series mostly up to 38.3 µM.
Procedure, shortened: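 HEK293 cells stably co-expressing constitutively active GLP-1R and a cAMP-responsive luciferase reporter were seeded in DMEM with 10% Nu serum, given compounds after 12 h, and incubated 24 h at 37 deg C. Luminescence was then read.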
Also: nearly all actives have a fitted effect of over 55% in size.
Potency is read from the fitted curve at half-maximal effect.

Sequence of Glucagon-like peptide 1 receptor (Homo sapiens) (P43220 whole entry, looked up): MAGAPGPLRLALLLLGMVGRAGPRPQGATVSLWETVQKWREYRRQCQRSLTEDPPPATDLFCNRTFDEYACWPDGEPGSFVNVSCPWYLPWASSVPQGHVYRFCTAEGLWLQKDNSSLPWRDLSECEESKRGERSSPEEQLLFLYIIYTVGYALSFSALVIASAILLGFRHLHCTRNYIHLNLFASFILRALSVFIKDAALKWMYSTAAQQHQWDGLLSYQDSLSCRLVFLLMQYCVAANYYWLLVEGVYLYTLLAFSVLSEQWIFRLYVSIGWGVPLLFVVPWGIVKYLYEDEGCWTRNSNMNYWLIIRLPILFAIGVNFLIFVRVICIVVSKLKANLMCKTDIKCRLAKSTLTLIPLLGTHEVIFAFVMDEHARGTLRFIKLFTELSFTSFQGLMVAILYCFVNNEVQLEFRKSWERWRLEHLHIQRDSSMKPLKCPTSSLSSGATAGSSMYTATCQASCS

Potency, active:
CCc1cccc(C)c1NS(=O)(=O)c1cc(Br)cnc1N 10 µM
Cn1nc(-c2ccccc2)c(CSc2cccc(Cl)c2)c1Cl 10 µM
CCOc1ccc(NS(=O)(=O)c2ccc(C(=O)NCC(c3ccccc3OC)N3CCCC3)cc2)cc1 (configuration not stated) 11.2 µM
Clc1ccc(COn2c(-c3ccc(Cl)cc3Cl)nc3ncccc32)cc1 10 µM
O=C(CSCc1ccc(Cl)cc1)N1CCN(Cc2ccc3c(c2)OCO3)CC1 10 µM
Cc1ccc(-c2noc(CC(c3ccccc3)c3ccccc3)n2)cc1 5.62 µM
CC1CCc2sc(C(=O)NCC(c3ccco3)N3CCCCC3)cc2C1 (configuration not stated) 8.91 µM
COc1ccccc1NC(=O)CSc1nnc(-c2ccoc2C)n1CCc1ccccc1 7.94 µM
O=C(NC1(C(F)(F)F)N=C(c2ccccc2)N(C2CCCCC2)C1=O)c1ccccc1F (configuration not stated) 11.2 µM
COc1ccc(-c2nc3ccccc3n2CCC(C)C)cc1OC 8.91 µM
CCOc1cccc(-n2nnnc2-c2ccc(OC)cc2)c1 2.51 µM
CCCOc1ccc(NC(=O)CC2C(=O)N(C)C(=S)N2Cc2ccc3c(c2)OCO3)cc1 (configuration not stated) 10 µM
O=C(CSc1ccccc1)Nc1cc(Cl)ccc1Oc1ccccc1 11.2 µM
O=C(NNc1cc(Cl)cc(Cl)c1)c1c(F)cccc1Cl 10 µM
CCc1cccc(NC(=O)CCCN2C(=O)C(c3ccccc3)Oc3cccnc32)c1 (configuration not stated) 7.94 µM
COc1cc2c(cc1O)C(SC)=NC(C)(C)C2 10 µM
O=C(NCc1ccccc1)c1ccc(S(=O)(=O)Nc2cccc(C(F)(F)F)c2)cc1 10 µM

Potency, inactive:
Cc1ccc(NC(=O)[C@H](Cc2ccccc2)NC(=O)CC[C@H]2O[C@@H](n3ccc(=O)[nH]c3=O)[C@H](O)[C@@H]2O)cc1C
CC1(C)CN(Cc2cccnc2)C(=O)[C@H]1CC(=O)Nc1ccc(Br)cc1
Cc1cc(Br)cn2c(Cc3ccccc3C(F)(F)F)c(C3CCCCC3)nc12
COc1cc(C(C)=O)ccc1OC(=O)CN1C(=O)c2ccccc2C1=O
C=CCN1CCN(c2ccncc2S(=O)(=O)N2CCN(C)CC2)CC1
CCOc1ccc2[nH]c(=S)sc2c1
COC(=O)Cc1ccc(OC2(C)CCN(Cc3ccc4c(c3)OCCO4)C2)cc1 (configuration not stated)
Cc1cccc(-c2noc(-c3ccc(F)cc3)n2)c1
COCCCN1C(=O)C(CC(=O)NCc2cccs2)CC(C(=O)N2CCOCC2)=C1C (configuration not stated)
Cc1cc(S(=O)(=O)Nc2ccc(C(=O)NCC(c3ccco3)N3CCCC3)cc2)ccc1F (configuration not stated)
COC(=O)c1ccc(CN2C(=O)NC(c3ccccc3)(c3ccccc3)C2=O)o1
COc1ccc(CCNC(=O)C(=O)NCC2CCCN2S(=O)(=O)c2cccs2)cc1OC (configuration not stated)
COc1cccc(-c2nc(CS(=O)(=O)CC(=O)NCCc3ccc(OC)c(OC)c3)c(C)o2)c1
COc1cc(C)c(CN2CCN(C(=O)CCC(=O)c3ccc(C)s3)CC2)cc1OC
CCOC(=O)c1cc2cc(OC)ccc2n1C1CCN(C)CC1
COc1ccc(NC(=O)c2sc3nc(C)nc(N4CCN(c5ccccn5)CC4)c3c2C)c(OC)c1
CCC(C)Sc1nc2c(c(=O)[nH]c(=O)n2C)n1CC(O)COc1cccc2ccccc12 (configuration not stated)
COc1ccc2sc(-c3ccccc3OC)c(-c3ccc(OCCN4CCCC4)cc3)c2c1
CCOC1=C2CN(S(=O)(=O)c3ccc(C)cc3)[C@H](c3cccs3)C[C@H]2[C@H]2C(=O)N(c3ccccc3)C(=O)[C@H]2C1
C[C@@H]1Cn2cnc(C(=O)Nc3ccc(CNC(=O)OC(C)(C)C)cc3)c2C(=O)N1
C[C@@H]1CC2=C(C(=O)OC(C)(C)O2)[C@@H](C2CC2)O1
COc1ccc(S(=O)(=O)NC(C)C)cc1C(=O)NC1CCCCC1
Cc1cc(Br)cn2c(Cc3cccc(F)c3)c(-c3cccc(Br)c3)nc12
COc1ccccc1NC(=O)C(CC(=O)O)Cc1cc(C)cc(C)c1 (configuration not stated)
C/C(=N\NC(=O)C(N)=O)c1ccc2c(c1)OCCO2
Brc1ccc(Nc2c3c(nc4ncnn24)CCC3)cc1
CC1=NN(C(=O)c2ccccc2Br)C(O)(c2cccnc2)C1 (configuration not stated)
Nc1nc2c(ncn2[C@@H]2O[C@H](CNCc3ccc(OCCCN4CCOCC4)cc3)[C@@H](O)[C@H]2O)c(=O)[nH]1
Cc1ccc(S(=O)(=O)N2C[C@H]3C(=O)C[C@@H](c4cccc5ccccc45)N(S(=O)(=O)c4ccc(C)cc4)[C@H]3C[C@H]2c2ccc(Cl)cc2)cc1
O=C(NCc1ccc(F)cc1)c1cc(C2CCCCN2C(=O)c2ccccn2)on1 (configuration not stated)
Cc1ccc(C(=O)N[C@H](C(=O)N2CCN(c3ncccn3)CC2)C(C)C)cc1
Cc1ccc(S(=O)(=O)N2CCN(c3ccccc3)CC2)cc1C
O=C(Cc1ccc(-c2ccccc2)cc1)NC(c1ccccc1)c1ccccc1
COCCCn1c(C(=O)NC2CCCCC2)cc2c(=O)n3cccc(C)c3nc21
CCSc1ncc(Cl)c(C(=O)Nc2c(C(=O)c3ccccc3)oc3ccccc23)n1
O=C(NCc1ccccc1)C1CNCC(C(=O)NCc2ccccc2)C1 (configuration not stated)
Cc1ccc(CNC(=O)CSc2c3c(nc4cc(Cl)ccc24)CCCC3)cc1
CCOCCCNCc1cc(Br)ccc1OCC
N#Cc1ccc(-c2nc3c(Cl)cc(C(F)(F)F)cn3c2Cc2ccccc2C(F)(F)F)cc1
COc1ccc(C(=O)N(Cc2ccc(N(C)C)cc2)C2CCS(=O)(=O)C2)cc1 (configuration not stated)
Cc1ccc(S(=O)(=O)CCC(=O)OCC(=O)N(C)Cc2ccccc2)cc1
O=C(Nc1ccc2c(c1)OCCO2)C1c2ccccc2OCC(=O)N1Cc1ccccn1 (configuration not stated)
COC(=O)c1ccc(C(NC(=O)OCc2ccccc2)/C(F)=C/[C@@H](C)C(=O)O)cc1 (some centres not stated)
CCOC(=O)C1(C)CCCN(C(=O)c2ccc(N(C)C)cc2)C1 (configuration not stated)
CCCCN(CC)CCCNC(=O)CS(=O)(=O)Cc1nc(-c2cccc(OC)c2)oc1C
CC1(C(=O)NS(=O)(=O)c2cccc(OC(F)F)c2)CCN1C(=O)C1CC1 (configuration not stated)
CCN(CC)CCCNC(=O)c1cn(C)c2ccc(S(=O)(=O)N(C)C3CCCCC3)cc2c1=O
Cc1cccc(N(CC(=O)N2CCCC2)S(C)(=O)=O)c1C
Cc1c(C(=O)NCC2CC2)sc(=O)n1Cc1cccc(F)c1
CC1Cc2ccccc2N1S(=O)(=O)c1cccc(C(=O)OCC(=O)N2CCOCC2)c1 (configuration not stated)
Cc1cccc(S(=O)(=O)N(C)C[C@@H]2OCc3cnnn3CCCC(=O)N([C@H](C)CO)C[C@@H]2C)c1
O=C(Nc1ccc(F)cc1)c1ccc(S(=O)(=O)NCc2cccnc2)cc1
Cc1nccn1-c1ccc(NC(=O)[C@H]2O[C@@H](n3ccc(=O)[nH]c3=O)[C@H](O)[C@@H]2O)cc1
COc1ccc(-c2nc3ccc(Br)cn3c2Cc2ccc(C)cc2)cc1OC
CCOC1=C2[C@@H](CN(S(=O)(=O)c3ccc(C)cc3)[C@H]2c2ccccc2F)[C@H]2C(=O)N(Cc3ccccc3)C(=O)[C@H]2C1
COc1ccc(-c2sc3ccccc3c2-c2ccc(OCCN3CCOCC3)cc2)cc1
CCN(CC)c1ncnc2c1ncn2[C@H]1CN(Cc2cccs2)C[C@@H](CO)O1
COc1ccc(NC(=O)CN(C)C(=O)c2cc(C)oc2C)cc1
CCOC(=O)c1c(NC(=S)SC)sc(C(=O)N2CCc3ccccc3C2)c1C
O=C(O)C(=Cc1ccc([N+](=O)[O-])cc1)CCc1ccccc1
CCOc1ccc(NS(=O)(=O)c2ccc(C(=O)NCC3CCCO3)cc2)cc1 (configuration not stated)
COc1ccc(C(C)C)cc1-c1ccc2nncn2c1
CNc1cncc(-c2cccc(C(=O)N3CCOCC3)c2)n1
Cc1cccc([C@@H]2[C@@H]3C(=O)N(Cc4ccccc4)C(=O)[C@@H]3[C@]3(Cc4ccc(Cl)cc4)C(=O)N(c4cccc(Cl)c4)C(=O)N23)c1
C[C@H](CO)N1C[C@H](C)[C@@H](CN(C)S(=O)(=O)c2ccc(F)cc2)OCc2cnnn2CCCC1=O
COc1ccc(C(CNC(=O)c2ccc(S(=O)(=O)Nc3ccccc3F)cc2)N(C)C)cc1 (configuration not stated)
COc1ccc(NS(=O)(=O)c2cc(NC(=O)/C=C/c3cc(OC)c(OC)c(OC)c3)ccc2N2CCCCC2)cc1
CCNC(=O)c1cc2c(c(-c3cccc(-c4cncnc4)c3)n1)[C@H](CCO)N(C(C)=O)C2
CCOc1ccc(S(=O)(=O)Nc2ccc(C(=O)NCCCN3CCCC3=O)cc2)cc1
CC(C)(C)C(=O)c1c(N)[nH]c(C(=O)c2ccccc2)c1-c1ccc(F)cc1
COc1ccc(C2(c3ccc(OC)cc3)NC(=O)N(CC(=O)Nc3cc(C)on3)C2=O)cc1
CCCn1c(C(O)c2cc(OC)ccc2OC)nc2ccccc21 (configuration not stated)
CC(=O)N1Cc2cc(C(=O)NCc3cccc(F)c3)nc(-c3cccc(C4=CCCCC4)c3)c2[C@H]1CCO
Cc1ccn(CC(=O)NC2CCCN(Cc3ccccc3F)C2)n1 (configuration not stated)
C[C@@H]1CN([C@@H](C)CO)C(=O)CCCn2cc(nn2)CO[C@H]1CN(C)S(=O)(=O)c1ccc(-n2cccn2)cc1
